Source: PubChem (National Center for Advancing Translational Sciences (NCATS))
MCF10A rerep = DNA re-replication induction in MCF 10a cells; MCF 10A DNA re-replication, Hoechst nuclear intensity, 48 h; Potency, µM (top dose mostly 46.1 µM), inactives show at the top dose activity, positive = re-replication, actives largely listed as activators; 350,000 tested, 2.9% active; AID 624296; further: % of control where 0% means no effect; nearly all actives have a fitted effect of over 50% in size
KB-3-1 tox = kills parental KB-3-1 adenocarcinoma cells; KB-3-1 viability, CellTiter-Glo ATP luminescence, 72 h; Potency, µM (doses to about 46.1 µM), hits mostly cytotoxic; 400,000 tested, 1.4% active; AID 1347075; further: on the % scale 0 is the no-effect control and ±100 the full control effect; nearly all actives have a fitted effect of over 60% in size
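Parental KB-3-1 viability, qHTS format: 72 h compound exposure, 37 °C; CellTiter-Glo; media-only wells and DMSO plates as controls; concentration-effect fits on corrected data.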
KB-V1 MDR tox = kills drug-selected multidrug resistant KB-V1 cells. Potency, µM (doses to about 46.1 µM), actives largely listed as cytotoxic. KB-V1 MDR cells viability, CellTiter-Glo, 72 h. AID 1347076. 400,000 tested, 3.4% active; further: on the % scale 0 is the no-effect control and ±100 the full control effect; nearly all actives have a fitted effect of over 60% in size
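KB-V1 MDR subline cells in DMEM (phenol-red free, 10% FBS) exposed to compounds in qHTS concentration series for 72 h at 37 degrees C. Viability read by CellTiter-Glo luminescence; concentration-effect curves fitted after normalization and correction.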
RORg inh = inhibitors of mouse ROR gamma transcriptional activity; Potency, µM (doses to about 53.6 µM), without a hit: top-dose activity change, negative = inhibition, actives largely listed as inhibitors; 310,000 tested, 5.4% active; P51450; Drosophila S2 Gal4-RORgamma UAS-luciferase reporter, 20 h; further: on the % scale 0 is the no-effect control and ±100 the full control effect; nearly all actives have a fitted effect of over 60% in size
Target sequence (P51450 whole entry, looked up, the tested form may be a part): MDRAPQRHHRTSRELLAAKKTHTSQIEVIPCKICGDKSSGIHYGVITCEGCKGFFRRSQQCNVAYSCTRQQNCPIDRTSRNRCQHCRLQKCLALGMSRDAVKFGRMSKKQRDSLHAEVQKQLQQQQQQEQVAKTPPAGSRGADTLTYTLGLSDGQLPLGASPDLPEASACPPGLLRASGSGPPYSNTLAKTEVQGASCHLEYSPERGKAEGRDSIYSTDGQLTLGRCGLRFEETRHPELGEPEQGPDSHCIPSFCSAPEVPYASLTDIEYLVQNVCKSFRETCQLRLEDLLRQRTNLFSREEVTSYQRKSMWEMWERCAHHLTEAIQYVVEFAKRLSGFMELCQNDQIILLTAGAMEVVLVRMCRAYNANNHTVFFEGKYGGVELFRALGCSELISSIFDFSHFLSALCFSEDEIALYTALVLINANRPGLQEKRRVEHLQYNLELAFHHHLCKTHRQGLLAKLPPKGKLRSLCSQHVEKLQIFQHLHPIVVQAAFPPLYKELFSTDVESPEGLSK
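Luciferase reporter read in Schneider cells carrying Gal4-RORγ (mouse) and UAS-Photinus luciferase; cells given compound 1 h before 700 uM copper sulfate induction, then incubated 20 h at ambient temperature.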
Gal4-VP16 FLuc = inhibits Gal4-VP16 luciferase reporter, ROR gamma counter-screen | 310,000 tested, 3.5% active | AID 2546 | Potency, µM (doses to about 53.6 µM), for the others: at the highest dose activity, negative = inhibition, usual class: inhibitors | Drosophila S2 Gal4-VP16 UAS-luciferase, luminescence, 20 h;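 further: Gal4-VP16 expression switched on by copper sulfate through the metallothionein promoter; on the % scale 0 is the no-effect control and ±100 the full control effect; nearly all actives have a fitted effect of over 50% in size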
SW480 rerep = induces DNA re-replication in SW480 colon adenocarcinoma cells; SW480 DNA re-replication, Hoechst DNA content imaging, 48 h; Potency, µM (highest dose often 46.1 µM), inactives show at the highest dose re-replication activation, usual class: activators; 340,000 tested, 1.8% active; further: % of control where 0% means no effect; nearly all actives have a fitted effect of over 55% in size
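Readout is total intensity of Hoechst-stained nuclei, excited at 405 nm and collected at 500-530 nm. Compound treatment lasted 48 hr at 37 C in 5% CO2 before staining.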
Numbers without * were called inactive; i = inactive; u = inconclusive; x = no result given; [ ] = remark or other dose. Shown are actives, neighbours in structure and some others; about 10% of the full set was active somewhere. The call rests on the fitted dose curve; in most records, active means well fitted curve in the direction sought with a large enough effect; inconclusive means small, poorly fitted or top-dose-only effect, or another doubt; inactive means no such curve, though single readings can be large; an effect the other way counts as inactive or inconclusive. Potency means the concentration at half of the fitted maximal effect.

SMILES | MCF10A rerep | KB-3-1 tox | KB-V1 MDR tox | RORg inh | Gal4-VP16 FLuc | SW480 rerep
S=C(c1ccc(-c2ccccc2)cc1)N1CCOCC1 | 7.5% | i | i | -18.1% | u | -4.4%
O=C(CS(=O)(=O)c1ccc(F)cc1)Nc1nccs1 | 5.4% | i | i | x | x | -71.2%
CN1CC(c2ccccc2)C2(SC(=S)N(Cc3ccco3)C2=O)C12C(=O)Nc1ccccc12 (stereo not given) | 6.51µM* | 20.6µM* | u | u | u | u
Cc1ccccc1CN1C(=O)/C(=C\c2ccc(C(=O)NCCN3CCOCC3)cc2)Sc2ccccc21 | 20.6µM* | i | i | u | u | u
C=CCC(CC=C)(NC(=O)c1ccccc1C)c1ccccc1 | -3.2% | i | i | 6.0% | -7.4% | 1.6%
COC(=O)CSc1nnc([C@H](Cc2ccccc2)NC(=O)OC(C)(C)C)o1 | -2.7% | i | i | -1.4% | -6.4% | -3.4%
COc1ccccc1N1CCN(C(c2cccs2)C(C)NC(=O)c2cccnc2)CC1 (stereo not given) | 9.7% | i | i | -37.1% | -5.4% | 0.6%
COc1ccc(-n2c(-c3ccc(Cl)cc3)cc3c2CC(C)(C)CC3=O)c(OC)c1 | x | i | i | x | x | x
CCn1c(CNc2nc3ccccc3n2C(C)C)nc2ccccc21 | -4.1% | i | 11.6µM* | u | -3.5%[0.365 µM] | -0.7%
C/C=C/c1cccc(-c2nc(C(=O)NC3CCC3)cc3c2[C@@H](CCO)N(S(=O)C(C)(C)C)C3)c1 (stereo not given in full) | x | i | i | x | x | x
CCOCCc1nnc(NC(=O)C(C)Oc2ccccc2)s1 (stereo not given) | -1.6% | i | u | 5.1% | -12.8% | -4.5%
O=C1CN(C(=O)c2cccc([N+](=O)[O-])c2)CC(=O)N1 | -14.8% | i | u | 2.1% | 2.1% | 2.1%
O=C(c1ccc(Cl)cc1)N1CCC(c2ccncc2)CC1 | x | u | i | x | x | x
CCn1c(Sc2ccc([N+](=O)[O-])cn2)nnc1-c1ccco1 | 6.51µM* | 20.6µM* | u | 10µM* | u | 8.5%
CCCCc1ccc(Nc2ncnc3c2cnn3-c2ccc(C)cc2)cc1 | x | i | i | x | x | x
CCOC(=O)N1CCC(NC(=O)c2cc(S(=O)(=O)N(CC)CC)ccc2F)CC1 | -12.6% | i | u | -9.2% | -5.3% | 0.731µM*
Cc1cccc(N2CCN(S(=O)(=O)c3nnc(NC(=O)c4ccc(Cl)cc4)s3)CC2)c1 | x | i | u | x | x | x
Cc1ccc(/C=N/NC(=O)c2c(-c3ccccc3)noc2C)c(O)c1 | x | x | x | 3.16µM* | 3.16µM* | x
COc1cnc(-c2ccccn2)nc1Oc1c(C)cccc1C | u | i | u | 7.08µM* | 20µM* | u
COC(=O)C1C=CC(OC2OC(COC(C)=O)C(OC(C)=O)C(OC(C)=O)C2OC(C)=O)n2c(=O)n(-c3ccccc3)c(=O)n21 (stereo not given) | 1.64µM* | u | 5.17µM* | x | x | u
CCCC(=O)Nc1nc(C)c(-c2csc(Nc3ccc(Cl)cc3)n2)s1 | u | u | i | u | u | 1.4%
N#CCCn1cc(C=C(C#N)C#N)c(-c2ccc(-c3ccccc3)cc2)n1 | u | u | 20.6µM* | u | 20µM* | u
CC(C)c1cccc(-c2csc(C(C)(O)c3cccc(F)c3)n2)c1 (stereo not given) | x | i | i | x | x | x
CC(C)(C)c1ccc(C(=O)Nc2cccc([N+](=O)[O-])c2)cc1 | u | u | 11.6µM* | u | -16.5% | -79.4%
COc1cc2c(cc1OC)C(COc1ccccc1OC)N(C(=O)COc1ccc(Cl)cc1)CC2 (stereo not given) | x | i | 20.6µM* | x | x | x
SMILES | MCF10A rerep | KB-3-1 tox | KB-V1 MDR tox | RORg inh | Gal4-VP16 FLuc | SW480 rerep
COc1ccc(-c2cc(NC=O)c3ncc(-c4cccc(C(=O)NCCN(C)C)c4)n3c2)cc1 | x | i | i | x | x | x
CC(C)C[C@H](NC(=O)c1nc[nH]c1C(=O)NC(c1ccccc1)c1ccccc1)C(=O)OCc1ccccc1 | 28.4% | u | u | 2.51µM* | 4.47µM* | 2.9%
CCN(C(=O)CSc1nc2ccccc2n1C)C1CCS(=O)(=O)C1 (stereo not given) | -7.4% | i | i | x | x | -18.4%
CCOC(=O)C1(Cc2ccccc2)CCN(Cc2ccc(C3CCCCO3)s2)CC1 (stereo not given) | 16.4µM* | i | u | 6.0% | 3.2% | 11.5%
Cc1c(C(=O)NC2CCCc3ccccc32)oc2ccccc12 (stereo not given) | 12.0% | i | u | 4.47µM* | 7.9% | 3.5%
Fc1ccc2c(c1)C(c1ccc(N3CCOCC3)cc1)=NNC(c1cccs1)=N2 | 24.0% | u | 10.3µM* | 8.2% | -0.1%[0.365 µM] | -0.2%
CCOC(=O)N/N=C1/C[C@@H](O)[C@@H](O)[C@@H]2[C@@H]3C(=O)N(C4CCCCC4)C(=O)[C@H]3CC[C@@H]12 | x | x | x | 4.6%[10 µM] | -7.7%[10 µM] | x
CCc1ccc(Nc2nc3ccccc3c(=O)s2)cc1 | 2.3% | i | i | 0.891µM* | 1.41µM* | 6.7%
O=C(CC(c1cccs1)N1Cc2ccccc2C1=O)Nc1ccccc1F (stereo not given) | x | i | i | x | x | x
Cc1ccc(OCCSCc2nnc(NC(=O)Nc3cccc(Cl)c3)s2)cc1 | u | 5.8µM* | u | 3.2% | u | -2.1%
CC(C)(C)c1ccc(C(=O)N/N=C/c2ccccn2)cc1 | u | u | i | 1.41µM* | 4.47µM* | 6.4%
CCC(=O)Nc1sc2c(c1C(=O)Nc1ccccc1C)CCC(C)C2 (stereo not given) | x | i | i | x | x | x
O=C(c1ccccc1F)N1N=C(C(F)(F)F)CC1(O)c1ccccc1 (stereo not given) | x | i | i | x | x | x
CCCOc1ccc(CNC(=O)c2oc3ccc4c(c3c2C)C(=O)CC(C)(CC)O4)cc1 (stereo not given) | x | i | i | x | x | x
CCOCCCNC(=O)/C=C1\Sc2ccccc2N(Cc2ccccc2F)C1=O | 7.31µM* | i | i | -8.2% | 8.8% | u
Cc1cccc(NC(=O)Cn2c(=O)n(CC3CCC(C(=O)NCCc4ccccc4)CC3)c(=O)c3ccccc32)c1 (stereo not given) | x | i | i | x | x | x
CCOc1ccc(Nc2nc3ccccc3c(=O)s2)cc1 | 1.4% | i | i | 3.98µM* | u | -0.9%
COc1ccc(CNC(=O)CSc2nnc(C)c3c(C)n(-c4ccccc4)nc23)c(OC)c1 | x | i | i | x | x | x
CCCc1ccc(-c2cc(C(=O)NN3CCOCC3)c3ccccc3n2)cc1 | 25.8% | i | 5.17µM* | -11.2% | -16.7% | 12.4%
COc1ccccc1-c1cc(C(=O)Nc2c(C)nn(Cc3ccc(Cl)cc3)c2C)no1 | x | u | i | x | x | x
IC(I)I | -0.7% | x | x | 3.2% | 6.3% | -3.0%
O=C(/C=C/c1ccccc1Cl)Nc1cccc(S(=O)(=O)NC2=NCCCCC2)c1 | 21.9% | u | i | u | -10.9% | -0.1%
Cn1cccc1/C=N/NC(=O)c1cccs1 | -2.9% | i | i | u | u | -4.9%
